# Measured values as given in the supplement of paper PMC4466140.
# What was measured:
# Assay in all cases: SPOT peptide array binding signal intensity (averaged, normalized) (arbitrary units (background-subtracted, floor 0; scale differs between SH3 domains)); higher = stronger binding of the SH3 domain to the peptide
# AgAbp1 = target: AgAbp1
# Procedure, shortened: (§1)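 GST-fused SH3 domains from four yeast species were expressed in E. coli BL21(DE3), purified on glutathione Sepharose and incubated at 10 μg/ml overnight at 4°C in TBS-based blocking buffer on cellulose membranes carrying synthetic 15-mer peptides, with cysteines replaced by serines. Bound protein was detected with anti-GST antibody, an HRP anti-mouse secondary and luminol, then imaged and quantified with Genespotter. Binding signal is the normalized, background-subtracted spot intensity averaged over replicates, in arbitrary units that differ between domains.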
# AgBbc1 = target: AgBbc1
# Procedure, shortened: as §1
# AgBem1-D1 = target: AgBem1-D1
# Procedure, shortened: as §1
# AgBzz1-D1 = target: AgBzz1-D1
# Procedure, shortened: as §1
# AgBzz1-D2 = target: AgBzz1-D2
# Procedure, shortened: as §1
# AgCyk3 = target: AgCyk3
# Procedure, shortened: as §1
# AgFus1 = target: AgFus1
# Procedure, shortened: as §1
# AgHof1 = target: AgHof1
# Procedure, shortened: as §1
# AgHse1 = target: AgHse1
# Procedure, shortened: as §1
# AgLsb1 = target: AgLsb1
# Procedure, shortened: as §1
# AgLsb4 = target: AgLsb4
# Procedure, shortened: as §1
# AgMyo5 = target: AgMyo5
# Procedure, shortened: as §1
# AgNbp2 = target: AgNbp2
# Procedure, shortened: as §1
# AgRvs167 = target: AgRvs167
# Procedure, shortened: as §1
# AgSho1 = target: AgSho1
# Procedure, shortened: as §1
# AgSla1-D1-D2 = target: AgSla1-D1-D2
# Procedure, shortened: as §1
# AgSla1-D3 = target: AgSla1-D3
# Procedure, shortened: as §1
# CaAbp1-D1 = target: CaAbp1-D1
# Procedure, shortened: as §1
# CaAbp1-D2 = target: CaAbp1-D2
# Procedure, shortened: as §1
# CaBbc1 = target: CaBbc1
# Procedure, shortened: as §1
# CaBem1-D1 = target: CaBem1-D1
# Procedure, shortened: as §1
# CaBzz1-D1 = target: CaBzz1-D1
# Procedure, shortened: as §1
# CaBzz1-D2 = target: CaBzz1-D2
# Procedure, shortened: as §1
# CaCyk3 = target: CaCyk3
# Procedure, shortened: as §1
# CaFus1 = target: CaFus1
# Procedure, shortened: as §1
# CaHof1 = target: CaHof1
# Procedure, shortened: as §1
# CaHse1 = target: CaHse1
# Procedure, shortened: as §1
# CaLsb1 = target: CaLsb1
# Procedure, shortened: as §1
# CaLsb4 = target: CaLsb4
# Procedure, shortened: as §1
# CaMyo5 = target: CaMyo5
# Procedure, shortened: as §1
# CaNbp2 = target: CaNbp2
# Procedure, shortened: as §1
# CaRvs167 = target: CaRvs167
# Procedure, shortened: as §1
# CaRvs167-3 = target: CaRvs167-3
# Procedure, shortened: as §1
# CaSho1 = target: CaSho1
# Procedure, shortened: as §1
# CaSla1-D1-D2 = target: CaSla1-D1-D2
# Procedure, shortened: as §1
# CaSla1-D3 = target: CaSla1-D3
# Procedure, shortened: as §1
# ScAbp1 = target: ScAbp1
# Procedure, shortened: as §1
# ScBbc1 = target: ScBbc1
# Procedure, shortened: as §1
# ScBem1-D1 = target: ScBem1-D1
# Procedure, shortened: as §1
# ScBzz1-D1 = target: ScBzz1-D1
# Procedure, shortened: as §1
# ScBzz1-D2 = target: ScBzz1-D2
# Procedure, shortened: as §1
# ScCyk3 = target: ScCyk3
# Procedure, shortened: as §1
# ScFus1 = target: ScFus1
# Procedure, shortened: as §1
# ScHof1 = target: ScHof1
# Procedure, shortened: as §1
# ScHse1 = target: ScHse1
# Procedure, shortened: as §1
# ScLsb1 = target: ScLsb1
# Procedure, shortened: as §1
# ScLsb2 = target: ScLsb2
# Procedure, shortened: as §1
# ScLsb3 = target: ScLsb3
# Procedure, shortened: as §1
# ScLsb4 = target: ScLsb4
# Procedure, shortened: as §1
# ScMyo3 = target: ScMyo3
# Procedure, shortened: as §1
# ScMyo5 = target: ScMyo5
# Procedure, shortened: as §1
# ScNbp2 = target: ScNbp2
# Procedure, shortened: as §1
# ScPex13 = target: ScPex13
# Procedure, shortened: as §1
# ScRvs167 = target: ScRvs167
# Procedure, shortened: as §1
# ScSho1 = target: ScSho1
# Procedure, shortened: as §1
# ScSla1-D1-D2 = target: ScSla1-D1-D2
# Procedure, shortened: as §1
# ScSla1-D3 = target: ScSla1-D3
# Procedure, shortened: as §1
# SpAbp1-D1 = target: SpAbp1-D1
# Procedure, shortened: as §1
# SpBbc1 = target: SpBbc1
# Procedure, shortened: as §1
# SpBzz1-D1 = target: SpBzz1-D1
# Procedure, shortened: as §1
# SpBzz1-D2 = target: SpBzz1-D2
# Procedure, shortened: as §1
# SpCyk3 = target: SpCyk3
# Procedure, shortened: as §1
# SpHof1 = target: SpHof1
# Procedure, shortened: as §1
# SpHof1-2 = target: SpHof1-2
# Procedure, shortened: as §1
# SpHof1-3 = target: SpHof1-3
# Procedure, shortened: as §1
# SpHse1 = target: SpHse1
# Procedure, shortened: as §1
# SpLsb1 = target: SpLsb1
# Procedure, shortened: as §1
# SpLsb4 = target: SpLsb4
# Procedure, shortened: as §1
# SpMyo1 = target: SpMyo1
# Procedure, shortened: as §1
# SpNbp2 = target: SpNbp2
# Procedure, shortened: as §1
# SpPex13 = target: SpPex13
# Procedure, shortened: as §1
# SpRvs167 = target: SpRvs167
# Procedure, shortened: as §1
# SpSla1-D1-D2 = target: SpSla1-D1-D2
# Procedure, shortened: as §1
# SpSla1-D3 = target: SpSla1-D3
# Procedure, shortened: as §1
binder,measurement,setting,value
SPLGAPPPPPHKDHL,SPOT peptide array binding signal intensity,AgAbp1,≤ 0
same,SPOT peptide array binding signal intensity,AgBbc1,≤ 0
same,SPOT peptide array binding signal intensity,AgBem1-D1,≤ 0
same,SPOT peptide array binding signal intensity,AgBzz1-D1,≤ 0
same,SPOT peptide array binding signal intensity,AgBzz1-D2,3
same,SPOT peptide array binding signal intensity,AgCyk3,1
same,SPOT peptide array binding signal intensity,AgFus1,≤ 0
same,SPOT peptide array binding signal intensity,AgHof1,≤ 0
same,SPOT peptide array binding signal intensity,AgHse1,≤ 0
same,SPOT peptide array binding signal intensity,AgLsb1,≤ 0
same,SPOT peptide array binding signal intensity,AgLsb4,≤ 0
same,SPOT peptide array binding signal intensity,AgMyo5,546
same,SPOT peptide array binding signal intensity,AgNbp2,≤ 0
same,SPOT peptide array binding signal intensity,AgRvs167,2.83
same,SPOT peptide array binding signal intensity,AgSho1,≤ 0
same,SPOT peptide array binding signal intensity,AgSla1-D1-D2,6
same,SPOT peptide array binding signal intensity,AgSla1-D3,≤ 0
same,SPOT peptide array binding signal intensity,CaAbp1-D1,≤ 0
same,SPOT peptide array binding signal intensity,CaAbp1-D2,≤ 0
same,SPOT peptide array binding signal intensity,CaBbc1,≤ 0
same,SPOT peptide array binding signal intensity,CaBem1-D1,≤ 0
same,SPOT peptide array binding signal intensity,CaBzz1-D1,8.5
same,SPOT peptide array binding signal intensity,CaBzz1-D2,≤ 0
same,SPOT peptide array binding signal intensity,CaCyk3,≤ 0
same,SPOT peptide array binding signal intensity,CaFus1,≤ 0
same,SPOT peptide array binding signal intensity,CaHof1,≤ 0
same,SPOT peptide array binding signal intensity,CaHse1,1
same,SPOT peptide array binding signal intensity,CaLsb1,≤ 0
same,SPOT peptide array binding signal intensity,CaLsb4,≤ 0
same,SPOT peptide array binding signal intensity,CaMyo5,13.5
same,SPOT peptide array binding signal intensity,CaNbp2,≤ 0
same,SPOT peptide array binding signal intensity,CaRvs167,3
same,SPOT peptide array binding signal intensity,CaRvs167-3,≤ 0
same,SPOT peptide array binding signal intensity,CaSho1,≤ 0
same,SPOT peptide array binding signal intensity,CaSla1-D1-D2,≤ 0
same,SPOT peptide array binding signal intensity,CaSla1-D3,≤ 0
same,SPOT peptide array binding signal intensity,ScAbp1,≤ 0
same,SPOT peptide array binding signal intensity,ScBbc1,≤ 0
same,SPOT peptide array binding signal intensity,ScBem1-D1,≤ 0
same,SPOT peptide array binding signal intensity,ScBzz1-D1,11
same,SPOT peptide array binding signal intensity,ScBzz1-D2,≤ 0
same,SPOT peptide array binding signal intensity,ScCyk3,≤ 0
same,SPOT peptide array binding signal intensity,ScFus1,≤ 0
same,SPOT peptide array binding signal intensity,ScHof1,1.5
same,SPOT peptide array binding signal intensity,ScHse1,≤ 0
same,SPOT peptide array binding signal intensity,ScLsb1,≤ 0
same,SPOT peptide array binding signal intensity,ScLsb2,≤ 0
same,SPOT peptide array binding signal intensity,ScLsb3,≤ 0
same,SPOT peptide array binding signal intensity,ScLsb4,≤ 0
same,SPOT peptide array binding signal intensity,ScMyo3,931
same,SPOT peptide array binding signal intensity,ScMyo5,670
same,SPOT peptide array binding signal intensity,ScNbp2,≤ 0
same,SPOT peptide array binding signal intensity,ScPex13,≤ 0
same,SPOT peptide array binding signal intensity,ScRvs167,1
same,SPOT peptide array binding signal intensity,ScSho1,≤ 0
same,SPOT peptide array binding signal intensity,ScSla1-D1-D2,≤ 0
same,SPOT peptide array binding signal intensity,ScSla1-D3,≤ 0
same,SPOT peptide array binding signal intensity,SpAbp1-D1,≤ 0
same,SPOT peptide array binding signal intensity,SpBbc1,≤ 0
same,SPOT peptide array binding signal intensity,SpBzz1-D1,176
same,SPOT peptide array binding signal intensity,SpBzz1-D2,≤ 0
same,SPOT peptide array binding signal intensity,SpCyk3,≤ 0
same,SPOT peptide array binding signal intensity,SpHof1,≤ 0
same,SPOT peptide array binding signal intensity,SpHof1-2,1
same,SPOT peptide array binding signal intensity,SpHof1-3,≤ 0
same,SPOT peptide array binding signal intensity,SpHse1,≤ 0
same,SPOT peptide array binding signal intensity,SpLsb1,≤ 0
same,SPOT peptide array binding signal intensity,SpLsb4,≤ 0
same,SPOT peptide array binding signal intensity,SpMyo1,1260
same,SPOT peptide array binding signal intensity,SpNbp2,≤ 0
same,SPOT peptide array binding signal intensity,SpPex13,2
same,SPOT peptide array binding signal intensity,SpRvs167,0.167
same,SPOT peptide array binding signal intensity,SpSla1-D1-D2,1
same,SPOT peptide array binding signal intensity,SpSla1-D3,≤ 0
